Among all 5,500 compounds or so, about 2,000 (36%) were called active. Inconclusive results (about 18%) are left out. Cut-off read from the data, not from the text of the source: active = normalized growth mostly below about 0.91 (no sharp cut-off); inconclusive = no clear call, values can overlap the other calls; inactive = mostly above about 0.92. The list shows a part of the results.
Experiment: chemical genetic growth profiling, strain panel (AID 1159580);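 note: tested at 20 µM; growth read once vehicle control cultures reached saturation at 30 °C; 1 = growth at the plate median or of vehicle wells; lower values mean less growth of the strain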
Settings: S. cerevisiae deletion strains, growth OD

Measured: normalized growth

O=C(O)CP(=O)(O)O
inactive: locus YAL040C, strain CLN3, active compounds read low 1 | locus YCL061C, strain MRC1 (second series), active compounds read low 1 | locus YDR363W, strain ESC2, active compounds read low 1.01 | locus YER002W, strain NOP16, active compounds read low 1.01 | locus YGR229C, strain SMI1, active compounds read low 1.02 | locus YNL175C, strain NOP13, active compounds read low 1.02 | locus YNL197C, strain WHI3, active compounds read low 1.01 | locus YNL224C, strain SQS1, active compounds read low 0.993 | locus YNL322C, strain KRE1, active compounds read low 1.01 | locus YOR083W, strain WHI5 (second series), active compounds read low 1.01

Reference: PubChem BioAssay AID1159580 (chemical genetic matrix, 2015)
